# High-throughput results deposited in PubChem by National Center for Advancing Translational Sciences (NCATS).
# In the library only some 3.6% were active in any assay of this set; here they are far more common.
# Nrf2 block = blocks Nrf2 signaling; A549 ARE-Fluc reporter, luciferase luminescence, 18-24 h; Potency, µM (series often up to 46 µM), for the others: at the top dose activity change, negative = inhibition, actives largely listed as inhibitors; actives 2.1% (n = 360,000); note: % is set by controls: 0 for no effect and ±100 for the full control effect; nearly all actives have a fitted effect of over 60% in size
#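 Two sequential reads on A549 ARE_Fluc cells exposed to compound for 18-24 h: a CellTiter-Fluor fluorescence read for viability, then a luciferase luminescence read for Nrf2/ARE activity.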
# Nrf2 ARE act = Nrf2 pathway activation. AREc32 ARE-luciferase reporter (MCF7-derived line), luminescence, 24 h. Potency, µM (series often up to 46.1 µM), without a hit: top-dose activation, most hits filed as activators. actives 0.31% (n = 410,000). AID 624171; note: % of control where 0% means no effect; nearly all actives have a fitted effect of over 65% in size
#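 Quantitative high-throughput format: AREc32 reporter cells, 1000 per well, received compound by pin transfer and were incubated 24 hr at 37 deg C, 5% CO2, before Steady-Glo luminescence detection.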
# A549 tox = A549 cytotoxicity, counter-screen for Nrf2 inhibitors | A549 ARE-Fluc cells, CellTiter-Fluor viability, 18-24 h | Potency, µM (series often up to 46 µM), inactives show at the top dose activity change, negative = cytotoxicity, hits mostly inhibitors | actives 0.16% (n = 390,000) | AID 504648; note: % is set by controls: 0 for no effect and ±100 for the full control effect
#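 Cytotoxicity counterscreen: CellTiter-Fluor fluorescence was measured in A549 ARE_Fluc cells after 18-24 h of compound exposure in a concentration series. The subsequent BugLite luminescent read reports ARE-luciferase activity.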
# TGFb inhibitor = TGF-b pathway inhibition. AID 588855. HepG2 CAGA-GFP TGF-b/SMAD3 reporter, GFP fluorescence, 18 h; TGF-beta stimulated, 500 pg/mL final. actives 1.2% (n = 410,000). Potency, µM (doses to about 46.1 µM), inactives show at the highest dose activity, negative = inhibition, most hits filed as inhibitors; note: % is set by controls: 0 for no effect and ±100 for the full control effect; nearly all actives have a fitted effect of over 65% in size
#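 Read-out: total well GFP (ex488/em500-530) summed from mean per-cell fluorescence. Cells: HEPG2 CAGA-GFP, 1% FBS DMEM, 18 h at 37 degrees C with 500 pg/mL final TGF-beta. Unstimulated wells served as the full-inhibition control; stimulated DMSO wells = 0%.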
# HepG2 viability = counter-screen for TGF-b inhibitors: cytotoxicity in HepG2 cells | HepG2 CAGA-GFP viability, ATP luminescence, 18 h | Potency, µM (doses to about 46.1 µM), without a hit: at the top dose activity change, negative = cytotoxicity, hits mostly cytotoxic | actives 0.76% (n = 410,000)
#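 HepG2 CAGA-GFP cells (1000/well, DMEM with 1% FBS) received compound, then TGF-beta at 500 pg/mL final, and were incubated 18 hours at 37 degrees C. Viability was read by CellTiter-Glo luminescence. Media-only wells were set as complete cell-killing and DMSO as no toxicity.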
# An asterisk follows results filed as active; ? = inconclusive; / = no result shown; [ ] = remark or other dose. Calls come from the whole dose curve; as a rule, active = well fitted curve in the direction sought with a large enough effect; inconclusive = small, poorly fitted or top-dose-only effect, or another doubt; inactive = no such curve, though single readings can be large; an effect the other way counts as inactive or inconclusive. Potency is the fitted concentration of half-maximal effect.
SMILES,Nrf2 block,Nrf2 ARE act,A549 tox,TGFb inhibitor,HepG2 viability
COCCCNC(=O)c1ccc2c(c1)N(Cc1ccccc1)C(=O)c1ccccc1S2,/,5%,8%,-20%,-34%
Cc1ccc2oc(C(Cl)(Cl)Cl)cc(=O)c2c1,1%,22µM*,?,?,-30%
Cc1nc2ccc(NS(=O)(=O)c3ccc(F)cc3F)cc2s1,13µM*,0%,0%,?,-3%
Cc1cc(NC(=O)c2c(F)cccc2Cl)n(-c2nc3ccccc3[nH]2)n1,15µM*,-1%,-18%,?,-88%
CCCCc1ccc(NC(=O)c2cc3c(=O)n4ccccc4nc3n2C)cc1,0%,0%,4%,-3%,6%
Cc1ccc(-c2nc(S(=O)(=O)c3ccc(C)cc3)c(SCC(=O)NC3CCCCC3)o2)cc1,4%[9.27 µM],1%,0%,-2%,-3%
CC(C)c1ccc(S(=O)(=O)N2CCN(C(C)C(=O)Nc3ccccc3-c3ccccc3)CC2)cc1 (stereo unspecified),2%,0%,3%,-10%,-2%
CC(C)c1nnc(NC(=O)CCC(=O)N2CCN(C3c4ccccc4-c4ccccc43)CC2)s1,-6%,-1%,9%,-2%,1%
COc1cccc(C(c2nnnn2Cc2ccco2)N2CCN(c3cccc(C)c3C)CC2)c1OC (stereo unspecified),23µM*,0%,1%,?,1%
CCCc1cc(C(=O)Nc2cc(C)nn2-c2ccccc2)no1,4%,0%,-3%,6%,6%
Cc1ccc(Cn2cc(/C=C(/C#N)C(=O)Nc3cccc(Cl)c3)c3ccccc32)cc1,?,-1%,-9%,?,-27%
CCCCCCN1C=CC=C/C1=C/C=C(C#N)C#N,-3%,0%,-16%,5%,-15%
O=C1Nc2ccc(S(=O)(=O)Nc3ccccc3O)c3cccc1c23,17%,10%,-2%,-10%,-3%
O=C(Nc1ccccc1)c1ccc(-c2ccccc2C(F)(F)F)o1,20%,15%,-2%,?,-28%
COc1ccc(/C=C2/SC(=S)N(Cc3ccccc3)C2=O)cc1O,?,0%,?,?,-89%
O=C(Cn1cnc2ccccc21)N/N=C/c1ccc([N+](=O)[O-])cc1,1%,2%,2%,8%,-1%
O=C(Cc1cccc2ccccc12)Nc1ccc(Br)cc1C(=O)O,21%,-1%,-10%,-23%,14µM*
CC(=O)OCC(=O)[C@@]1(O)CC[C@H]2[C@@H]3CCC4=CC(=O)C=C[C@]4(C)[C@@]3(F)[C@@H](O)C[C@@]21C,0.029µM*,-1%,-5%,13%,-23%
COC(=O)c1sccc1NC(=O)c1ccccc1[N+](=O)[O-],-1%,11µM*,-2%,?,-2%
COc1ccc2c(c1)c(=O)oc1cc(OCC(=O)N3CCCC(C)C3)ccc12 (stereo unspecified),/,5%,-13%,-28%,-2%
Cc1ccc(NS(=O)(=O)c2ccc(-c3cc(C)no3)cc2)c(Br)c1,23µM*,0%,0%,?,-33%
O=C1C=C(Nc2ccccc2)c2ccccc2C1=O,21µM*,-2%,?,3.2µM*,3.5µM*
O=C(COc1ccc(-c2ccccc2)cc1)N/N=C/c1cc(O)ccc1Br,6%,2%,9%,13µM*,-63%
Nc1c(C(=O)NCc2ccccc2)c2nc3ccccc3nc2n1CCCN1CCOCC1,?,-3%,-14%,?,18µM*
NC(=O)C1CCCN1 (stereo unspecified),-11%,0%,-5%,5%,14%
SMILES,Nrf2 block,Nrf2 ARE act,A549 tox,TGFb inhibitor,HepG2 viability
OCCN1CCN(CC(O)COc2ccc(Cl)cc2)CC1 (stereo unspecified),-12%,0%,-1%,4%,-5%
CC(=O)N(C)c1ccc(NC(=O)C(Sc2ccccc2)c2ccccc2)cc1 (stereo unspecified),?,3%,-13%,5%,-3%
OCCNCc1cc(Br)ccc1OCc1ccc(Cl)cc1Cl,-26%,-2%,-25%,?,16µM*
COc1ccc(-c2onc(C)c2C)cc1S(=O)(=O)N(C)Cc1ccccc1,18µM*,1%,0%,?,-28%
COc1cccc(CNCCc2c[nH]c3ccccc23)c1OCc1ccccc1,-5%,-2%,-15%,?,11µM*
COC(=O)/C=C/c1ccsc1NC(C)=O,18%,13µM*,1%,13%,-19%
O=C(NCCc1nc2ccccc2[nH]1)c1cccc(Br)c1,26µM*,0%,3%,0%,-27%
CC(C)=CC(O)C/C(C)=C/COc1ccc2ccc(=O)oc2c1 (stereo unspecified),10µM*,-3%,-29%,?,-30%
COc1ccccc1OCC(O)Cn1c(=N)n(Cc2ccccc2)c2ccccc21 (stereo unspecified),-25%,4%,?,-15%,-68%
Cc1cc(C)c2ccc(/C=N/O)nc2c1O,13%,6%,15%,18µM*,-101%
NNC(=O)c1cc2c(N3CCC(Cc4ccccc4)CC3)ncnc2s1,26µM*,0%,-12%,?,-20%
CCOC(=O)C1=C(CN2CCN(c3cc(C)ccc3C)CC2)NC(=O)NC1c1ccc(Cl)cc1 (stereo unspecified),21µM*,0%,-18%,?,-32%
CCOC(=O)c1cnc2ccc(OCC)cc2c1NCc1ccccc1OC,6.5µM*,0%,12µM*,-3%,-55%
Cn1c(C(=O)NCC2CCCO2)cc2c(=O)n(C)c3ccccc3c21 (stereo unspecified),3%,7%,1%,7%,6%
CCNCCC(CCC(C)C)c1ccc2c(c1)OCO2 (stereo unspecified),0%,0%,1%,-2%,-23%
COc1ccc(CNC(=O)C2CCN(C(=O)c3sccc3-n3cccc3)CC2)cc1,7%,0%,1%,-3%,0%
O=C(Nc1ccccc1)C1CCCN1C(=O)NCc1ccccc1 (stereo unspecified),-3%,0%,-3%,9%,-14%
CC(/C=C/c1ccco1)=N\NC(=O)CNc1cccc(C)c1,6%,14%,8%,13%,46%
O=C(Nc1cccc(S(=O)(=O)N2CCCCC2)c1)c1ccc(S(=O)(=O)C(F)F)cc1,18µM*,0%,-19%,-27%,15%
COc1ccc(CNC(=O)Cn2nc(C)c3c(C)n(-c4ccc(C)cc4)nc3c2=O)cc1OC,23µM*,-1%,-11%,-29%,-8%
Cc1cccc(Cn2cc(/C=C(/C#N)C(=O)Nc3cccc(Cl)c3)c3ccccc32)c1,?,1%,-13%,?,-23%
